In ChEMBL document CHEMBL3433997, “St. Jude Leishmania screening dataset” (2016) one finds inhibition data, which are given here for twelve molecules.

What all share (format): functional
Assay [1] concerns the target Solute carrier family 2, facilitated glucose transporter member 1 (Homo sapiens) (UniProt P11166). The assay can be described thus: ST_JUDE_LEISH: Cytotoxicity at 2uM final concentration against transgenic Leishmania Mexicana promastigotes LmGLUT1 that are glucose transport deficient and complemented with the human glucose transporter GLUT1. Activity is measured by DNA content using SYBR green in vitro.

In assay [2] the target is Hexose transporter 1 (Plasmodium falciparum) (UniProt O97467). The assay is described as follows: ST_JUDE_LEISH: Cytotoxicity at 2uM final concentration against transgenic Leishmania Mexicana promastigotes LmPfHT that are glucose transport deficient and complemented with the Plasmodium falciparum hexose transporter. Activity is measured by DNA content using SYBR green in vitro.

The target of assay [3] is Glucose transporter (Leishmania mexicana) (UniProt O61059). The assay can be described thus: ST_JUDE_LEISH: Cytotoxicity at 2uM final concentration against transgenic Leishmania Mexicana promastigotes LmGT2 that are glucose transport deficient and complemented with the L. Mexicana glucose transporter 2. Activity is measured by DNA content using SYBR green in vitro.

The term inhibition denotes the drop in the measured response relative to a control, in per cent.

Chain of Solute carrier family 2, facilitated glucose transporter member 1 (Homo sapiens) (P11166 whole entry): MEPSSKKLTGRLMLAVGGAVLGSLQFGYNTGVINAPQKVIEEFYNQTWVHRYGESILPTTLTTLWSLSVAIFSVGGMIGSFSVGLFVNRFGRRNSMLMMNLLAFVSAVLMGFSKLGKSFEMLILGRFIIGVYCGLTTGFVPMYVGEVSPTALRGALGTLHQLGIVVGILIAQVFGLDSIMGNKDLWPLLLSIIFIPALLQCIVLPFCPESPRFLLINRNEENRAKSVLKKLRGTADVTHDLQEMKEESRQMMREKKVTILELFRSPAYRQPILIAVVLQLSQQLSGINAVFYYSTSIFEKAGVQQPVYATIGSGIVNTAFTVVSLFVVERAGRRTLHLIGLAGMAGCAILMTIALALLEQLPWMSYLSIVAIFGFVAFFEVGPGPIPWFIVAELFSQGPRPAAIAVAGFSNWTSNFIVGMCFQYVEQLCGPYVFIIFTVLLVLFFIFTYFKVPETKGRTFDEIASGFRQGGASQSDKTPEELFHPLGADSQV

With `CC1(C)Cc2c([nH]c3ccccc23)C(CCCCCCCCC2=NC(C)(C)Cc3c2[nH]c2ccccc32)=N1`, the values for the inhibition in assay [1], in assay [2] and in assay [3] were 8.46%, 6.32% and 0.21%, respectively.

For the molecule `CCCCOc1cc(OC)c2ccccc2c1CCNCCCCNCCc1c(OCCCC)cc(OC)c2ccccc12`, the inhibition was found to be 105% in assay [1], 106% in assay [2] and 104% in assay [3].

Take `Cc1c[nH]c(-c2cccc(C(=O)NC3CCC(CCN4CCc5ccc(C#N)cc5CC4)CC3)c2)n1` (stereo unspecified): the inhibition in assay [1] worked out at 2.16%; in assay [2], 1.04%; in assay [3], 1.55%.

For the molecule `Nc1nc(N)c2c(ccc3c2ccn3Cc2cccc3ccccc23)n1`, the inhibition was 97.3% in assay [1], 96% in assay [2] and 88.4% in assay [3].

In the case of `Cc1[nH]c(C)c(-c2ccc(-c3ccc(Cl)cc3)nc2)c(=O)c1Br`, the inhibition in assay [1] was -0.04%; in assay [2], -0.24%; in assay [3], -1.28%.

Take `Fc1cccc(COc2ccc(-n3ccc4c(NCCCn5ccnc5)ncnc43)cc2Cl)n1`: the inhibition in assay [1] turned out to be 1.74%; in assay [2] it was 2.45%; in assay [3], 1.59%.

Take `CCCOc1ccc(CCNCCCCNCCc2ccc(OCCC)c3ccccc23)c2ccccc12`: the inhibition came out at 101% in assay [1], 99.1% in assay [2] and 105% in assay [3].

With `COc1cccc(C(=O)Nc2ccc(S(=O)(=O)c3cc4c(cc3OC)CCN(C)CC4)cc2)c1`, the inhibition in assay [1] was 1.6%; in assay [2] it was -0.4%; in assay [3], 1.23%.

Regarding `O=C(Nc1cccc(F)c1)N(Cc1ccc(-c2cccc(CN3CCNCC3)c2)cc1)C1CCN(Cc2ccccc2)CC1`, the inhibition worked out at 7.44% in assay [1], 6.99% in assay [2] and 6.85% in assay [3].

`COc1cc2nc(N3CCN(c4nc(N)c5cc(OC)c(OC)cc5n4)CC3)nc(N)c2cc1OC`: the inhibition in assay [1] is 5.24%; in assay [2], 4.56%; in assay [3], 4.05%.

`O=C(Nc1ccc(F)cc1)c1ccc(C(=O)NC2CCN(CC3CCCCC3)CC2)cc1`: the inhibition was 19.2% in assay [1], 16.6% in assay [2] and 11.7% in assay [3].

Turning to `O=C(Nc1cc(F)c(F)c(-c2cccnc2)c1)N1CCc2cc(Cl)c(Cl)cc21`, the inhibition is 0.67% in assay [1], -1.8% in assay [2] and -0.31% in assay [3].
